Laboratory results reported in PubChem BioAssay (NCATS).
Records with an inconclusive call do not appear. The source made the active and inactive calls. Calls come from the whole dose curve; as a rule, active = well fitted curve in the direction sought with a large enough effect; inconclusive = small, poorly fitted or top-dose-only effect, or another doubt; inactive = no such curve, though single readings can be large; an effect the other way counts as inactive or inconclusive.

Experiments:
[1] = qHTS of pediatric cancer cell lines to identify multiple opportunities for drug repurposing: Primary screen for SK-N-MC cells (AID 1347093); note: series mostly up to about 46 µM
Summary of the method: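 Metabolically active cells were quantified by ATP-dependent luminescence (CellTiter-Glo, 15 min at room temperature) following 48 h treatment. Cells had been plated at 500-1,000 per well and settled for 5 h beforehand.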

[2] = qHTS of pediatric cancer cell lines to identify multiple opportunities for drug repurposing: Primary screen for BT-37 cells (AID 1347094); note: series mostly up to about 57 µM
Summary of the method: (§1)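 CRCs from 8- or 11-point titrations (lowest final 0.59 nM NPC, 0.78 nM MIPE). Cell viability: CellTiter-Glo after 48 h incubation, 15 min room-temperature development, luminescence imaging.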

[3] = qHTS of pediatric cancer cell lines to identify multiple opportunities for drug repurposing: Primary screen for NB-EBc1 cells (AID 1347095)
Summary of the method: as §1

[4] = qHTS of pediatric cancer cell lines to identify multiple opportunities for drug repurposing: Primary screen for U-2 OS cells (AID 1347096); note: nearly all actives have a fitted effect of over 50% in size
Summary of the method: (§2)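 Cells (500-1,000/well) in growth media were settled 5 h at 37 degrees C, then given compounds for 48 h. Viability was read as CellTiter-Glo luminescence. Primary runs used MIPE at 11 points (0.78 nM-46 µM) and NPC at 8 points (0.59 nM-46 µM); follow-ups used 11 points.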

[5] = qHTS of pediatric cancer cell lines to identify multiple opportunities for drug repurposing: Primary screen for Saos-2 cells (AID 1347097); note: nearly all actives have a fitted effect of over 40% in size
Summary of the method: as §1

[6] = qHTS of pediatric cancer cell lines to identify multiple opportunities for drug repurposing: Primary screen for SK-N-SH cells (AID 1347098);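 note: DMSO served as neutral control and bortezomib at 2.3 µM as positive control; nearly all actives have a fitted effect of over 65% in size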
Summary of the method: (§3)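 Cells (500-1,000/well) rested 5 h, then received compounds for 48 h; metabolically active cells were measured by CellTiter-Glo luminescence. Final concentrations spanned up to 46 µM (MIPE, 11-point) or 0.59 nM-46 µM (NPC, 8-point) in primary screens, 11-point in follow-ups.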

[7] = qHTS of pediatric cancer cell lines to identify multiple opportunities for drug repurposing: Primary screen for NB1643 cells (AID 1347099); note: nearly all actives have a fitted effect of over 50% in size
Summary of the method: as §1

[8] = qHTS of pediatric cancer cell lines to identify multiple opportunities for drug repurposing: Primary screen for Rh18 cells (AID 1347102); note: nearly all actives have a fitted effect of over 65% in size
Summary of the method: as §2

[9] = qHTS of pediatric cancer cell lines to identify multiple opportunities for drug repurposing: Primary screen for BT-12 cells (AID 1347101); note: nearly all actives have a fitted effect of over 25% in size
Summary of the method: as §3

[10] = qHTS of pediatric cancer cell lines to identify multiple opportunities for drug repurposing: Primary screen for LAN-5 cells (AID 1347100)
Summary of the method: as §2

Measured: Potency

CCCCCOc1ccc(C2SC(=O)NC2=O)cc1OCC (stereo not given)
not listed: [9] | [10]
inactive: all other assays above

O=C(O)Cn1cnnn1
not listed: [8] | [10]
inactive: all other assays above

C/C(=N/NC(=O)c1ccncc1)C(=O)O
not listed: [10]
inactive: all other assays above

Cc1ncc(CO)c(CO)c1O
not listed: [10]
inactive: all other assays above

Cc1ccc(C(=O)C(=O)O)cc1C
not listed: [9]
inactive: all other assays above

C[C@H]1C[C@H]2[C@@H]3CCC4=CC(=O)C=C[C@]4(C)[C@H]3C(=O)C[C@]2(C)[C@@]1(O)C(=O)CO
not listed: [9]
inactive: all other assays above

CC(=O)OCC(=O)[C@@]1(O)[C@H](OC(C)=O)C[C@H]2[C@@H]3CCC4=CC(=O)C=C[C@]4(C)[C@@]3(F)[C@@H](O)C[C@@]21C
not listed: [8] | [10]
inactive: all other assays above

COCCOCC(OC)OC
not listed: [7]
inactive: all other assays above

Cc1c(N)cccc1C(F)(F)F
not listed: [9] | [10]
inactive: all other assays above

Cc1ccc(/C=N/n2c(-c3ccccc3)csc2=S)cc1
not listed: [7] | [8] | [9]
inactive: all other assays above

NC(=O)COCCN1CCN(C(c2ccccc2)c2ccc(Cl)cc2)CC1 (stereo not given)
not listed: [6]
inactive: all other assays above

CC(=O)c1ccc(O)c(C(N)=O)c1
not listed: [6]
inactive: all other assays above

COc1cc(C=O)ccc1O
not listed: [6] | [8]
inactive: all other assays above

CO/N=C(/C(=O)N[C@@H]1C(=O)N2C(C(=O)[O-])=C(C[n+]3ccn4ncccc43)CS[C@H]12)c1nsc(N)n1
not listed: [7]
inactive: all other assays above

O=C(OCC(COC(=O)c1cccnc1)(COC(=O)c1cccnc1)COC(=O)c1cccnc1)c1cccnc1
not listed: [6]
inactive: all other assays above

COc1ccc(/C(C)=C/C(=O)O)c(OC)c1
not listed: [6] | [9]
inactive: all other assays above

CN1[C@@H]2CC[C@H]1CC(NC(=O)n1c(=O)[nH]c3ccccc31)C2 (stereo not given in full)
not listed: [6]
inactive: all other assays above

CCOC(=O)Oc1ccc(CCNC(=O)[C@H](CCSC)NC(C)=O)cc1OC(=O)OCC
not listed: [7]
inactive: all other assays above

CCNC(=O)NCCCOc1cccc(CN2CCCCC2)c1
not listed: [6]
inactive: all other assays above

CC(=O)CC/C=C(\C)CC/C=C(\C)CC/C=C(\C)CCC=C(C)C
not listed: [7] | [10]
inactive: all other assays above

O=C(Oc1ccccc1)c1ccccc1O
not listed: [7]
inactive: all other assays above

COC(=O)/C=C(/C)N
not listed: [6]
inactive: all other assays above

CCCCC(O)/C=C(C)/C=C/C=C/C(=O)N1CCCC1=O (stereo not given)
not listed: [7]
inactive: all other assays above

CC(C)(C)c1nnc(NS(=O)(=O)c2ccccc2)s1
not listed: [7]
inactive: all other assays above

CCOc1c(N2CCOCC2)cnn(C)c1=O
not listed: [6] | [8]
inactive: all other assays above
